Source: PubChem BioAssay (EPA / NIEHS)
Calls of active or inactive are those of the source. How the source made its calls: active means hit-call score of the fitted dose curve at least 0.9, where 1 is the maximum; inactive means score below 0.9.

read-out: CYP4A11 (gene 1579); assay: LTEA_HepaRG_CYP4A11: Life Technologies and Expression Analysis (LTEA) Assay for CYP4A11 using HepaRG (AID 2283486); details: mRNA level, 48 h; actives raise or lower the signal
How it was run: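 Human hepatic HepaRG cultures receive duplicate 48 h exposures across a concentration-response series topping at 100 uM. Expression changes in CYP4A11 are measured by qRT-PCR relative to DMSO controls.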

Sequence of Cytochrome P450 3A4 (Homo sapiens) (P08684 whole entry, looked up): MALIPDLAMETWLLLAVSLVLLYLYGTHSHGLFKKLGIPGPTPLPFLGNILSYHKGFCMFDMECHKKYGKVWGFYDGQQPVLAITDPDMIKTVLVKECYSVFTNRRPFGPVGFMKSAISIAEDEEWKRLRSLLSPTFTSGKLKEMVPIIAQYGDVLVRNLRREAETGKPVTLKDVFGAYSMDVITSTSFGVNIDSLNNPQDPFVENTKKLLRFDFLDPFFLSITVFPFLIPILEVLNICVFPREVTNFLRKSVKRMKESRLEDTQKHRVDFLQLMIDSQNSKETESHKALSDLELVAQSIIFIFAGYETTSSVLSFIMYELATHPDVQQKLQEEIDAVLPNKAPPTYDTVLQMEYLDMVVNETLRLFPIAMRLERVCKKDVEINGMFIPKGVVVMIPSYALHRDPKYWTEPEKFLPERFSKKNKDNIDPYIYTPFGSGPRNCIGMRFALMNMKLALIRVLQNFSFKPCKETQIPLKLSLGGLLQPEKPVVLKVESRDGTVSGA

| SMILES | outcome | AC50 |
| --- | --- | --- |
| OCC1CO1 (stereo not drawn) | inactive |  |
| CCOC(=O)c1ccccc1C(=O)OCC | inactive |  |
| Cc1ccc(N)cc1N | inactive |  |
| Nc1ccc(Cl)cc1 | inactive |  |
| CCCCCCCc1ccc(O)cc1 | inactive |  |
| CCN(CC)c1ccccc1 | inactive |  |
| c1ccc2c(c1)Nc1ccccc1S2 | inactive |  |
| O=P1(N(CCCl)CCCl)NCCCO1 (stereo not drawn) | inactive |  |
| Nc1cc2c3c(c1)C(c1ccccc1)=N[C@@H](NC(=O)c1cccnc1)C(=O)N3CC2 |  | 50 µM (active) |
| CCCN(CCC)c1c([N+](=O)[O-])cc(C(C)C)cc1[N+](=O)[O-] |  | 81.2 µM (active) |
| O=C(O)C1C(C(=O)O)C2(Cl)C(Cl)=C(Cl)C1(Cl)C2(Cl)Cl (stereo not drawn) | inactive |  |
| O=[N+]([O-])c1ccccc1 | inactive |  |
| CCC(C)(C)c1ccc(O)cc1 | inactive |  |
| CC(Cl)(Cl)C(=O)O | inactive |  |
| Nc1ccc2ccccc2c1 | inactive |  |
| CCCCN(CCCC)N=O | inactive |  |
| COCCOCCO | inactive |  |
| O=C(O)C(Cl)Cl | inactive |  |

read-out: Cytochrome P450 3A4 (Homo sapiens) (UniProt P08684); assay: LTEA_HepaRG_CYP3A4: Life Technologies and Expression Analysis (LTEA) Assay for CYP3A4 using HepaRG (AID 2283487); details: mRNA level, 48 h; actives raise or lower the signal
How it was run: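 Differentiated HepaRG cells, plated 48 h, then dosed 48 h in serum-free induction medium with 0.5% DMSO, 8 half-log concentrations up to 100 uM, duplicate. CYP3A4 mRNA by qRT-PCR, normalized to ACTB/GAPDH/POLR2A; bidirectional fit versus DMSO.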

| SMILES | outcome | AC50 |
| --- | --- | --- |
| OCC1CO1 (stereo not drawn) | inactive |  |
| CCC1(c2ccccc2)C(=O)N=C(O)NC1=O (stereo not drawn) |  | 50 µM (active) |
| CCOC(=O)c1ccccc1C(=O)OCC | inactive |  |
| Cc1ccc(N)cc1N | inactive |  |
| Nc1ccc(Cl)cc1 | inactive |  |
| O=P(Oc1ccccc1)(Oc1ccccc1)Oc1ccccc1 |  | 3.44 µM (active) |
| CCCCCCCc1ccc(O)cc1 | inactive |  |
| CCN(CC)c1ccccc1 | inactive |  |
| c1ccc2c(c1)Nc1ccccc1S2 | inactive |  |
| O=P1(N(CCCl)CCCl)NCCCO1 (stereo not drawn) | inactive |  |
| Nc1cc2c3c(c1)C(c1ccccc1)=N[C@@H](NC(=O)c1cccnc1)C(=O)N3CC2 |  | 7.78 µM (active) |
| O=C(O)C1C(C(=O)O)C2(Cl)C(Cl)=C(Cl)C1(Cl)C2(Cl)Cl (stereo not drawn) | inactive |  |
| O=[N+]([O-])c1ccccc1 | inactive |  |
| CCC(C)(C)c1ccc(O)cc1 | inactive |  |
| CC(Cl)(Cl)C(=O)O | inactive |  |
| Nc1ccc2ccccc2c1 | inactive |  |
| CCCCN(CCCC)N=O | inactive |  |
| O=C(O)C(Cl)Cl | inactive |  |

read-out: DNA damage-inducible transcript 3 (DDIT3), DDIT3 (gene 1649); assay: LTEA_HepaRG_DDIT3: Life Technologies and Expression Analysis (LTEA) Assay for DNA damage-inducible transcript 3 (DDIT3) using HepaRG (AID 2283488); details: mRNA level, 48 h; actives raise or lower the signal
How it was run: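 Differentiated human HepaRG cells in serum-free induction medium were exposed in duplicate for 48 h to 8 concentrations (top 100 uM, half-log steps, 0.5% DMSO). DDIT3 mRNA measured by TaqMan qRT-PCR, normalized to ACTB/GAPDH/POLR2A; bidirectional fit versus DMSO.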

| SMILES | outcome | AC50 |
| --- | --- | --- |
| OCC1CO1 (stereo not drawn) | inactive |  |
| CCC1(c2ccccc2)C(=O)N=C(O)NC1=O (stereo not drawn) | inactive |  |
| CCOC(=O)c1ccccc1C(=O)OCC | inactive |  |
| Cc1ccc(N)cc1N | inactive |  |
| Nc1ccc(Cl)cc1 | inactive |  |
| O=P(Oc1ccccc1)(Oc1ccccc1)Oc1ccccc1 |  | 75.4 µM (active) |
| CCCCCCCc1ccc(O)cc1 | inactive |  |
| CCN(CC)c1ccccc1 | inactive |  |
| c1ccc2c(c1)Nc1ccccc1S2 | inactive |  |
| O=P1(N(CCCl)CCCl)NCCCO1 (stereo not drawn) | inactive |  |
| Cc1ccc(O)cc1C | inactive |  |
| Nc1cc2c3c(c1)C(c1ccccc1)=N[C@@H](NC(=O)c1cccnc1)C(=O)N3CC2 | inactive |  |
| CCCN(CCC)c1c([N+](=O)[O-])cc(C(C)C)cc1[N+](=O)[O-] | inactive |  |
| O=C(O)C1C(C(=O)O)C2(Cl)C(Cl)=C(Cl)C1(Cl)C2(Cl)Cl (stereo not drawn) | inactive |  |
| O=[N+]([O-])c1ccccc1 | inactive |  |
| CCC(C)(C)c1ccc(O)cc1 | inactive |  |
| CC(Cl)(Cl)C(=O)O | inactive |  |
| CC(C)(C)c1ccc(O)cc1 | inactive |  |
| Nc1ccc2ccccc2c1 | inactive |  |
| CCCCN(CCCC)N=O | inactive |  |
| COCCOCCO | inactive |  |
| O=C(O)C(Cl)Cl | inactive |  |
